# “And” between values parts separate entries of the source, which are not always exact repeats. Identical values can stand only once. Records with an inconclusive call do not appear. Entries that show only a call come without a potency. Some structures have more than one record in an assay (separate samples or runs), and their calls can disagree. The source made the active and inactive calls. Calls follow the shape of the dose curve; as a rule, active = well fitted curve in the direction sought with a large enough effect; inconclusive = small, poorly fitted or top-dose-only effect, or another doubt; inactive = no such curve, though single readings can be large; an effect the other way counts as inactive or inconclusive.
# Assay: Viability qHTS for spleen associated tyrosine kinase inhibitor (SYKi) drug resistant MV4-11 cells (AID 1963824)
# Details: SYKi-resistant MV4-11 viability, CellTiter-Glo, 72 h; series mostly up to 45 µM
# How it was run: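 SYK-inhibitor-resistant MV4-11 AML cells were seeded at 500 per well onto compound and cultured 72 hours (37 °C, 5% CO2). CellTiter-Glo was then added, and after 10 min at room temperature, luminescence gave viability.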
# Also: nearly all actives have a fitted effect of over 35% in size.
# Potency is read from the fitted curve at half-maximal effect.
row,Structure (SMILES),Potency
1,Nc1c2c(nc3ccccc13)CCCC2,inactive and 18.6 µM (active)
2,CCCCCCCC(=O)OCC(O)CO (stereo not given),inactive
3,c1ccc2c(CC3=NCCN3)cccc2c1,11.9 µM (active)
4,O=c1[nH]cnc2c1ncn2[C@@H]1O[C@H](CO)[C@@H](O)[C@H]1O,inactive
5,CCn1cc(C(=O)O)c(=O)c2ccc(C)nc21,inactive
6,NS(=O)(=O)c1ccc(Cl)c(S(N)(=O)=O)c1,inactive
7,O=c1ccc2ccccc2o1,inactive
8,CCCCc1ccc2nc(NC(=O)OC)[nH]c2c1,0.118 µM (active)
9,CCN(CC)C(=O)C1CN2CCc3cc(OC)c(OC)cc3C2CC1OC(C)=O (stereo not given),inactive
10,O=C(CO)N1CCC(c2[nH]nc(-c3ccc(Cl)cc3)c2-c2ccncn2)CC1,9.2 µM (active)
11,CCCCCCCC(=O)OCC(COC(=O)CCCCCCC)OC(=O)CCCCCCC,inactive
12,O=C(CCCl)NCc1ccccc1,inactive
13,CN(Cc1cnc2nc(N)nc(N)c2n1)c1ccc(C(=O)N[C@@H](CCC(=O)O)C(=O)O)cc1,10.6 nM (active) and 46.8 nM (active)
14,N=C(N)c1ccc2cc(OC(=O)c3ccc(N=C(N)N)cc3)ccc2c1,18.6 µM (active)
15,CCCCCCCCCCCCCCCC(=O)O,inactive
16,Cc1ccnc(NS(=O)(=O)c2ccc(N)cc2)n1,inactive
17,NC(=O)NC(=O)Cc1ccccc1,inactive
18,Cc1ncc([N+](=O)[O-])n1C,inactive
19,CC1CCN(CCCC(=O)c2ccc(F)cc2)CC1,inactive
20,CC(=O)NS(=O)(=O)c1ccc(N)cc1,inactive

row,Structure (SMILES),Potency
1,CC(C)NCC(O)COc1ccc(CCOCC2CC2)cc1 (stereo not given),inactive
2,OCc1cccnc1,inactive
3,CCN(CC)CCN,inactive
4,CC(C)CCCC(C)CCCC(C)CCCCC(C)CCCC(C)CCCC(C)C (stereo not given),inactive
5,O=C(O)c1ccccc1Nc1cc(Cl)ccc1C(=O)O,inactive
6,Nc1ncn([C@H]2C[C@H](O)[C@@H](CO)O2)c(=O)n1,4.68 µM (active)
7,CC(=O)OC[C@H]1O[C@@H](OC(C)=O)[C@H](OC(C)=O)[C@@H]1OC(C)=O,inactive
8,O=c1[nH]c(=O)n([C@H]2C[C@H](O)[C@@H](CO)O2)cc1Br,8.41 µM (active)
9,CCN(CC)CC(=O)Oc1ccc(NC(C)=O)cc1,inactive
10,O=C(Nc1ccc(Cl)cc1)Nc1ccc(Cl)c(Cl)c1,9.44 µM (active)
11,CCN(CC)C(=O)c1ccc(O)c(OC)c1,inactive
12,CCCC(=O)O[C@]1(C(=O)CO)CC[C@H]2[C@@H]3CCC4=CC(=O)CC[C@]4(C)[C@H]3[C@@H](O)C[C@@]21C,inactive
13,CC1CCc2cc(F)cc3c(=O)c(C(=O)O)cn1c23 (stereo not given),6.68 µM (active)
14,C[N+](C)(C)CCOC(=O)CCC(=O)OCC[N+](C)(C)C,inactive
15,CC12CC3CC(C)(C1)CC(N)(C3)C2,3.76 µM (active)
16,NCCS,inactive
17,Oc1ccccc1C=NCc1ccccc1,inactive
18,CN1CCN(c2ccc(OC(F)(F)F)c(Nc3ncc4c(n3)-c3c(c(C(N)=O)nn3CCO)CC4)c2)CC1,20.6 nM (active) and 46.8 nM (active)
19,NCC1CCC(C(=O)Oc2ccc(CCC(=O)O)cc2)CC1 (stereo not given),inactive
20,O=C1NC(O)CCN1[C@@H]1O[C@H](CO)[C@H](O)[C@H]1O (stereo not given in full),inactive

# Assay: Quantitative highthroughput screen to assess conditional lethalithy of P12 Ichikawa cells grown in Human Plasma-Like Medium with dialyzed fetal bovine serum (HPLM+ds) (AID 1963879)
# Details: ATP luminescence, 48 h; Potency: viability; series mostly up to 45.8 µM
# How it was run: (§1)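 Each medium arm—HPLM with 10% dialyzed FBS, or RPMI1640 with 5 mM glucose and 10% untreated or dialyzed FBS—was screened against an 11-point, 3-fold compound titration for 48 h at 37 °C, with CellTiter-Glo luminescence as endpoint.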
row,Structure (SMILES),Potency
1,Nc1c2c(nc3ccccc13)CCCC2,inactive
2,CCn1cc(C(=O)O)c(=O)c2ccc(C)nc21,inactive
3,CCCCc1ccc2nc(NC(=O)OC)[nH]c2c1,0.0935 µM (active)
4,CN(Cc1cnc2nc(N)nc(N)c2n1)c1ccc(C(=O)N[C@@H](CCC(=O)O)C(=O)O)cc1,0.0662 µM (active)
5,N=C(N)c1ccc2cc(OC(=O)c3ccc(N=C(N)N)cc3)ccc2c1,inactive
6,CC(C)NCC(O)COc1ccc(CCOCC2CC2)cc1 (stereo not given),inactive
7,O=C1NC(O)CCN1[C@@H]1O[C@H](CO)[C@H](O)[C@H]1O (stereo not given in full),inactive

# Assay: Quantitative highthroughput screen to assess conditional lethalithy of P12 Ichikawa cells grown in RPMI1640 with dialyzed fetal bovine serum (RPMI+ds) (AID 1963880)
# Details: ATP luminescence, 48 h; Potency: P12-Ichikawa viability; series mostly up to 45.8 µM
# How it was run: as §1
row,Structure (SMILES),Potency
1,Nc1c2c(nc3ccccc13)CCCC2,inactive
2,CCn1cc(C(=O)O)c(=O)c2ccc(C)nc21,inactive
3,CN(Cc1cnc2nc(N)nc(N)c2n1)c1ccc(C(=O)N[C@@H](CCC(=O)O)C(=O)O)cc1,0.105 µM (active)
4,CC(C)NCC(O)COc1ccc(CCOCC2CC2)cc1 (stereo not given),inactive
5,O=C1NC(O)CCN1[C@@H]1O[C@H](CO)[C@H](O)[C@H]1O (stereo not given in full),inactive

# Assay: Quantitative highthroughput screen to assess conditional lethalithy of P12 Ichikawa cells grown in RPMI1640 with untreated serum (RPMI+s) (AID 1963881)
# Details: ATP luminescence, 48 h; Potency: viability; series mostly up to 45.8 µM
# How it was run: as §1
row,Structure (SMILES),Potency
1,Nc1c2c(nc3ccccc13)CCCC2,inactive
2,CCn1cc(C(=O)O)c(=O)c2ccc(C)nc21,inactive
3,CCCCc1ccc2nc(NC(=O)OC)[nH]c2c1,0.0833 µM (active)
4,CC(C)NCC(O)COc1ccc(CCOCC2CC2)cc1 (stereo not given),inactive
5,O=C1NC(O)CCN1[C@@H]1O[C@H](CO)[C@H](O)[C@H]1O (stereo not given in full),inactive

# Assay: Quantitative highthroughput screen to assess conditional lethalithy of SEM cells grown in Human Plasma-Like Medium with dialyzed fetal bovine serum (HPLM+ds) (AID 1963882)
# Details: SEM B-ALL cells in HPLM+ds, CellTiter-Glo viability, 48 h; series mostly up to 45.8 µM
# How it was run: as §1
row,Structure (SMILES),Potency
1,Nc1c2c(nc3ccccc13)CCCC2,inactive
2,CCn1cc(C(=O)O)c(=O)c2ccc(C)nc21,inactive
3,CN(Cc1cnc2nc(N)nc(N)c2n1)c1ccc(C(=O)N[C@@H](CCC(=O)O)C(=O)O)cc1,0.132 µM (active)
4,N=C(N)c1ccc2cc(OC(=O)c3ccc(N=C(N)N)cc3)ccc2c1,inactive
5,CC(C)NCC(O)COc1ccc(CCOCC2CC2)cc1 (stereo not given),inactive
6,Nc1ncn([C@H]2C[C@H](O)[C@@H](CO)O2)c(=O)n1,2.96 µM (active)
7,CC12CC3CC(C)(C1)CC(N)(C3)C2,inactive
8,O=C1NC(O)CCN1[C@@H]1O[C@H](CO)[C@H](O)[C@H]1O (stereo not given in full),inactive

# — PubChem BioAssay (NCATS)
